Test results taken from PubChem BioAssay (NCI).
This is part of a sample that, as a whole, favours compounds with a hit. Of some 83,000 tested, about 20% had one in any assay.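 Testing used 96-well plates and a 48-hour single-concentration exposure. Example: -40 means 40% of the starting cells died.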 The source made the active and inactive calls. Rule for the calls: active = growth percent below 10; inactive = the rest.

Tested on: MDA-MB-468 breast
Test: NCI-60 one-dose screen, 48 h (100 = growth as untreated, 0 = no growth, -100 = all killed)
Settings: 10 µM unless noted

SMILES	growth
O=C1C=C(Cl)C(=O)c2ccccc21	-6.29% (active)
COc1cc(N2CCC(N(C)C)CC2)ccc1Nc1ncc(Cl)c(Nc2ccccc2P(C)(C)=O)n1	-38.3% (active)
Cc1ccc2c(c1)Sc1c(ccc3ccccc13)N2	86.6% (inactive)
N#CC(C(=O)/C(=N/NC(=O)c1ccccc1O)C(C#N)c1ccccc1)c1ccccc1 (centres undefined)	67.1% (inactive)
CCN(CC)c1ccc(C=O)c(OCc2cn(CC(=O)Nc3ccc(Cl)cc3)nn2)c1	63.5% (inactive)
COc1ccc(-c2nc(NC(=O)CS(=O)(=O)c3ccc(F)cc3)sc2C)cc1	32% (inactive)
O=S(=O)(NCCCNc1nccc(-c2cn(-c3ccccc3)nc2-c2ccc(Cl)c(O)c2)n1)c1ccccc1	59.7% (inactive)
COC(=O)c1c2c(c(C)[n+]([O-])c1C)C(=O)C=CC2=O	-33% (active)
COC(=O)[C@H](C)NC(=O)NC(=O)NC(=O)CI	70.2% (inactive)
CCCCn1c(C)nc2cc(Nc3nc(N4CCCCC4)nc4nc[nH]c34)ccc21	36.1% (inactive)
CCCCNC(=O)c1ccccc1C	82.3% (inactive)
c1ccc(-c2n(Cc3ccc4ccccc4n3)cc[n+]2Cc2ccc3ccccc3n2)cc1	-12.3% (active)
NC1(c2ccc(-c3nc4ccn5c(=O)[nH]nc5c4cc3-c3ccccc3)cc2)CCC1	-32.4% (active)
C=C(C)[C@@H]1CC[C@]2(C(=O)N3CCN(C)CC3)CC[C@]3(C)[C@H](CC[C@@H]4[C@@]5(C)CCC(=O)C(C)(C)[C@@H]5CC[C@]43C)[C@@H]12	77.3% (inactive)
O=C(CN1C(=O)NC2NC(=O)NC21)N/N=C/c1cccc([N+](=O)[O-])c1 (centres undefined)	97.6% (inactive)
O=C(Cc1ccccc1)NC(c1ccc(Cl)cc1)c1c(O)ccc2ccccc12 (centres undefined)	7.01% (active)
CCCCCCNC(=O)Oc1ccc(/C(=C(\C)c2ccc(OC)cc2)c2ccc(OCCN(C)C)cc2)cc1	95.4% (inactive)
CC(=O)c1ccc2c(ccc3ccccc32)c1	95.5% (inactive)
COc1ccc2[nH]cc(-c3nc(-c4c[nH]c5c(Cl)nccc45)cs3)c2c1	34.1% (inactive)
COc1ccc(C2=CC(c3cc(OC)c(OC)c(OC)c3)n3ncnc3N2)cc1 (centres undefined)	32.2% (inactive)
CN(C)c1ccc(C2C(C#N)=C(/N=C/c3ccccc3)Oc3c2ccc2ccccc32)cc1 (centres undefined)	86.3% (inactive)
COc1ccc(C(=O)c2cc(OC)c(OC)c(OC)c2)cc1/C=C/C(=O)c1ccc2c(c1)OCO2	9.38% (active)
COc1ccc2oc(=O)cc(Cn3cc(Cn4cnc5c4c(=O)n(C)c(=O)n5C)nn3)c2c1	101% (inactive)
CCCCN1C(=O)/C(=c2\sc3n(c2=O)NC2C(N=3)N(CC)C(=O)N2CC)c2ccccc21 (centres undefined)	14.3% (inactive)
